We go through six compounds from PubChem BioAssay (Tox21).

Results filed as inconclusive are left out. The source made the active and inactive calls. Unless noted, the call rests on the fitted dose curve.

Assay [1] can be described thus: Nuclear factor erythroid 2-related factor 2/antioxidant responsive element (Nrf2/ARE) small molecule agonists: qHTS cell viability counter screen in human keratinocytes (AID 1919968; active means well fitted curve in the direction sought with a large enough effect in the repeat runs; an effect the other way counts as inactive or inconclusive; further: nearly all actives have a fitted effect of over 55% in size). The essentials:
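Cells of the KeratinoSens line were plated at 1,500 per well and left for 5 h before compound transfer from DMSO stocks. After a 23 h incubation (37 C, 5% CO2), CellTiter-Fluor was added. Signal was taken as fluorescence intensity 1 h later.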
(In general: qHTS replaces the single test concentration by a dilution series.)

In assay [2] the target is Gonadotropin-releasing hormone receptor (Homo sapiens) (UniProt P30968). The assay can be described thus: Human gonadotropin-releasing hormone receptor (GnRHR) small molecule agonists, calcium flux assay in GnRHR-HEK293 cells (AID 1920063). Further: nearly all actives have a fitted effect of over 35% in size. The essentials: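 Compounds dissolved in DMSO are pin-transferred onto dye-loaded GnRHR-HEK293 cells, which were seeded 18 h before at 37 C/5% CO2. Calcium signal is read as fluorescence intensity at 1 s intervals for 3 min.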
Sequence of Gonadotropin-releasing hormone receptor (Homo sapiens) (P30968 whole entry, looked up): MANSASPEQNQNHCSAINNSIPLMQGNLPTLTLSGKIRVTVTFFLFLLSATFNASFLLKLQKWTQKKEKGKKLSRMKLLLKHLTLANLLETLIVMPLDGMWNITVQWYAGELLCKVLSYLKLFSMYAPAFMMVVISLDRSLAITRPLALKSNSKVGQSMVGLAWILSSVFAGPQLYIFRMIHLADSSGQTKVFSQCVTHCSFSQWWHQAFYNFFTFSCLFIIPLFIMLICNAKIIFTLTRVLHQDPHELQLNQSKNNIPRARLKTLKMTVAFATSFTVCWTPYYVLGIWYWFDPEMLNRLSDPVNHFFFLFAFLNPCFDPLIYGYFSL

Assay [3] has as its target KiSS-1 receptor (Homo sapiens) (UniProt Q969F8). Briefly: Human kisspeptin (KISS1R) small molecule agonists, calcium flux assay in KISS1R-HEK293 cells (AID 1920064; active means well fitted curve in the direction sought with a large enough effect in the repeat runs; an effect the other way counts as inactive or inconclusive). In short, it runs like this: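 Cell line: HEK293, stable human KISS1R. Dye loading 1 h at 37 C after 18 h culture. Read: kinetic fluorescence, 480/540 nm, 3 min at 1 s intervals.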
A general note: A change in cytosolic calcium serves as a functional read-out for many receptors and channels.

Assay [4] is described as follows: G protein-coupled receptor (GPCR) small molecule agonists, calcium flux assay: HEK293 wild type cell line counter screen (AID 1920065). In short, it runs like this: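 Tox21 10K compounds, 15 concentrations each in triplicate, pin-transferred in DMSO onto dye-loaded cells; kinetic read at 480/540 nm for 3 min, 1 s intervals.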
The nature of assay [5]: p53 small molecule agonists, cell-based qHTS assay with human liver microsomes (AID 1963577).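 Further: p53 response element beta-lactamase reporter cells with liver microsomes plus NADPH.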 The essentials: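 p53RE-bla cells; 5 h settle, 37 C/5% CO2; cpd + HLM 0.5 mg/mL + NADPH 0.5 mg/mL (final); 16 h 37 C; LiveBLAzer 2 h RT dark; fluorescence readout.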
Assay [6] is described as follows: p53 small molecule agonists, cell-based qHTS assay with rat liver microsomes (AID 1963578). The essentials:
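Rat liver microsome activation: microsomes 0.5 mg/mL, NADPH 0.5 mg/mL final; p53RE-bla cells, 16 h 37 C; LiveBLAzer readout, 2 h RT dark.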

Assay [7] can be described thus: p53 small molecule agonists, cell-based qHTS assay with human liver microsomes: qHTS cell viability counter screen (AID 1963579). Further: nearly all actives have a fitted effect of over 45% in size. The essentials:
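Luminescent CellTiter-Glo read-out, 30 min at room temperature, gauged cytotoxicity in p53RE-bla cells exposed 16 h at 37 C to DMSO-dissolved compounds with metabolic activation by human liver microsomes and NADPH, each 0.5 mg/mL final.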

Assay [8] in a line: p53 small molecule agonists, cell-based qHTS assay with rat liver microsomes: qHTS cell viability counter screen (AID 1963580). Further: nearly all actives have a fitted effect of over 45% in size. The essentials:
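After the beta-lactamase ratio was read, CellTiter-Glo was added to the same wells and luminescence measured at 30 min; cells had been treated 16 h at 37 C with compounds, rat liver microsomes and NADPH (0.5 mg/mL final each).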

The nature of assay [9]: p53 small molecule agonists, cell-based qHTS assay: qHTS cell viability counter screen (AID 1963581). Further: nearly all actives have a fitted effect of over 45% in size. In short, it runs like this: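 ATP content measured by luminescence in HCT-116 p53RE-bla cells treated 16 h at 37 C, same wells as the reporter screen.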
The nature of assay [10]: p53 small molecule agonists, cell-based qHTS assay (AID 1963582; active means well fitted activation curve with a large enough effect in the signal ratio in the repeat runs, not every such curve was filed as active; the % refers to the signal ratio). The essentials:
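16 h compound exposure (37 C) of p53 response element–bla cells, preceded by 5 h recovery at 37 C/5% CO2; read-out via LiveBLAzer B/G FRET substrate, 2 h RT, fluorescence intensity.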

In assay [11] the target is 5-hydroxytryptamine receptor 2A (Homo sapiens) (UniProt P28223). Briefly: 5-hydroxytryptamine receptor 2A (HTR2A) small molecule antagonists, cell-based qHTS assay (AID 1963586). Further: nearly all actives have a fitted effect of over 45% in size. Further: potency means the concentration at half of the fitted maximal effect. The essentials:
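CHO cells stably expressing human HTR2A were plated for 18 h at 37 C, then loaded with calcium dye for 1 h. Compounds were preincubated 5 min at room temperature before DOI (4 nM solution) was added. Kinetic fluorescence was read for 3 min.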

For assay [12] the target is unchanged. The assay can be described thus: 5-hydroxytryptamine receptor 2A (HTR2A) small molecule agonists, cell-based qHTS assay (AID 1963587). Further: nearly all actives have a fitted effect of over 30% in size. The essentials:
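CHO cells stably expressing human HTR2A, plated 18 h, loaded with calcium dye 1 h at 37 C. Agonist mode: compounds added and intracellular calcium fluorescence recorded kinetically for 2 min at 1 sec intervals.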

For assay [13], the target named is Muscarinic acetylcholine receptor M1 (Homo sapiens) (UniProt P11229). Briefly: Cholinergic receptor muscarinic 1 (CHRM1) small molecule antagonists, cell-based qHTS assay (AID 1963588). Further: nearly all actives have a fitted effect of over 40% in size. In short, it runs like this: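 Compounds were tested at 15 concentrations in three independent runs. Dye-loaded CHRM1-CHO cells were exposed 5 min at room temperature before stimulation by acetylcholine added at 50nM. Intracellular calcium was read kinetically on FDSS for 3 min.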
Sequence of Muscarinic acetylcholine receptor M1 (Homo sapiens) (P11229 whole entry, looked up): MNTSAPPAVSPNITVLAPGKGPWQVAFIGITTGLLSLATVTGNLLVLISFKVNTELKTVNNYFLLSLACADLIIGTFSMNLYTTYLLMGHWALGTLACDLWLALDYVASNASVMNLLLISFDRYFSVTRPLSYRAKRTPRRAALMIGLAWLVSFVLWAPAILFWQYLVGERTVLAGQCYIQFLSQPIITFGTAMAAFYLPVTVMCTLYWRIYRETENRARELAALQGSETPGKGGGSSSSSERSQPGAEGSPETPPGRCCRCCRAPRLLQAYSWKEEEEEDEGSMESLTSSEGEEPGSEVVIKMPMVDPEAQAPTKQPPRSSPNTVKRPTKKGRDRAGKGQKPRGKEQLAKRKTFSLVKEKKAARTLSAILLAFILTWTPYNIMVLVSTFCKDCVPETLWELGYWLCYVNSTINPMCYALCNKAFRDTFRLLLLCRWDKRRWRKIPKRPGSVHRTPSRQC

Assay [14] has the same target. Briefly: Cholinergic receptor muscarinic 1 (CHRM1) small molecule agonists, cell-based qHTS assay (AID 1963589). Further: nearly all actives have a fitted effect of over 35% in size. In short, it runs like this:
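Homogeneous fluorescence calcium flux, agonist mode. Human M1-expressing CHO cells; compound dosed at 15 concentrations, three independent runs; signal sampled every 1 sec.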

The nature of assay [15]: cAMP Responsive Elements (CRE) small molecule agonists, cell-based qHTS assay (AID 1963590). In short, it runs like this:
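HEK 293T cells stably bearing CRE-bla were plated at 2,000 cells per well and rested 18 h. Compounds, positive controls or DMSO were added for 3 h at 37 C. LiveBLAzer B/G substrate was then loaded for 2 h at room temperature.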

Assay [16] is described as follows: cAMP Responsive Elements (CRE) small molecule antagonists, cell-based qHTS assay (AID 1963591; active means well fitted inhibition curve with a large enough effect in the signal ratio in the repeat runs, not every such curve was filed as active; the % refers to the signal ratio). In short, it runs like this:
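First, CRE-bla HEK293T cells settled 18 h at 37 C. Next, compound and 0.25 uM final NKH477 were applied for 3 h. Last, LiveBLAzer B/G substrate was loaded for 2 h at room temperature.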

The target of assay [17] is Beta-2 adrenergic receptor (Homo sapiens) (UniProt P07550). The assay can be described thus: Adrenergic beta2 receptor (ADRB2) small molecule antagonists, cell-based qHTS assay (AID 1963592). Further: series mostly up to about 92 µM; nearly all actives have a fitted effect of over 50% in size. In short, it runs like this: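 Assay format: CHO-ADRB2 cells, 18-20hr seeding at 37C/5% CO2, then compound plus 1nM isoproterenol agonist mix for 0.5hr RT. Homogeneous time-resolved fluorescence cAMP detection after 1hr, expressed as 665/615 nm ratio.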
Sequence of Beta-2 adrenergic receptor (Homo sapiens) (P07550 whole entry, looked up): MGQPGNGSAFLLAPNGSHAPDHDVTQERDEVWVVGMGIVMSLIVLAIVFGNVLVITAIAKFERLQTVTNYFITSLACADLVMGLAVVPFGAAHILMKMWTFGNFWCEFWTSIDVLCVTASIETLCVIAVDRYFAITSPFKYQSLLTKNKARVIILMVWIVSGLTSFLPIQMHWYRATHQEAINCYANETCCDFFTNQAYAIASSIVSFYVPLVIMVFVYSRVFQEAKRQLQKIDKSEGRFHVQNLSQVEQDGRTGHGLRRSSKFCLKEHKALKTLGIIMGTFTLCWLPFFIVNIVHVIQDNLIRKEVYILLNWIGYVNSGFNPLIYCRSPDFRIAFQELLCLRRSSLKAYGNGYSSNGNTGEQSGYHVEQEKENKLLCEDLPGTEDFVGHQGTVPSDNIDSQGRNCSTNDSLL

For assay [18] the target is unchanged. Briefly: Adrenergic beta2 receptor (ADRB2) small molecule agonists, cell-based qHTS assay (AID 1963593).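 Further: CHO cells stably overexpressing human ADRB2.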 The essentials: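 CHO cells stably over-expressing ADRB2 were plated overnight at 37C, then dosed with compounds plus a stimulation mix containing 100uM IBMX and 25uM Ro-20-1724 for 0.5hr at room temperature. cAMP was measured by HTRF competition, 1hr.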

Assay [19] deals with D(2) dopamine receptor (Homo sapiens) (UniProt P14416). The assay can be described thus: Dopamine D2 receptor (DRD2) small molecule agonists, cell-based qHTS assay (AID 1963594). Further: nearly all actives have a fitted effect of over 35% in size. The essentials: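 HEK293 cells stably expressing human DRD2, pre-treated with PDE inhibitor Ro20-1724 (0.1 mM final) and compound 10 min at room temperature, then stimulated with NKH477 (200nM […]) for 30 min. cAMP read by HTRF (665/620 nm).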
Sequence of D(2) dopamine receptor (Homo sapiens) (P14416 whole entry, looked up): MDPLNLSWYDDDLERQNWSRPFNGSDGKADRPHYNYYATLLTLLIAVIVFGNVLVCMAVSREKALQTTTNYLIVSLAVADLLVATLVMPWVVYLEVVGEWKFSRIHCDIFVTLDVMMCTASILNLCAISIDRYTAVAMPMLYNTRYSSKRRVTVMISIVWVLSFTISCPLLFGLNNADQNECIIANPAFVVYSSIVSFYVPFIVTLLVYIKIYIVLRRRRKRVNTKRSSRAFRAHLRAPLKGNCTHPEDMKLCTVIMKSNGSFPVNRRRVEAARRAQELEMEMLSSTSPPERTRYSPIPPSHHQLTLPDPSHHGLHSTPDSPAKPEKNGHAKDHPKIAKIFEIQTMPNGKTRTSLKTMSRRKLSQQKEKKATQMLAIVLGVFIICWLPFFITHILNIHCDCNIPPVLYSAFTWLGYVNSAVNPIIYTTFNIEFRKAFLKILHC

For assay [20] the target is unchanged. Briefly: Dopamine D2 receptor (DRD2) small molecule antagonists, cell-based qHTS assay (AID 1963595; active means well fitted inhibition curve with a large enough effect in the signal ratio in the repeat runs, with a control signal flat; the % refers to the signal ratio). In short, it runs like this:
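In this cell-based antagonist screen, compounds act for 10 min at room temperature before a 30 min challenge with 12 nM quinpirole and 200 nM NKH477. cAMP is quantified by HTRF competition in DRD2-HEK293 cells containing 0.1 mM Ro20-1724.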

Sequence of 5-hydroxytryptamine receptor 2A (Homo sapiens) (P28223 whole entry, looked up): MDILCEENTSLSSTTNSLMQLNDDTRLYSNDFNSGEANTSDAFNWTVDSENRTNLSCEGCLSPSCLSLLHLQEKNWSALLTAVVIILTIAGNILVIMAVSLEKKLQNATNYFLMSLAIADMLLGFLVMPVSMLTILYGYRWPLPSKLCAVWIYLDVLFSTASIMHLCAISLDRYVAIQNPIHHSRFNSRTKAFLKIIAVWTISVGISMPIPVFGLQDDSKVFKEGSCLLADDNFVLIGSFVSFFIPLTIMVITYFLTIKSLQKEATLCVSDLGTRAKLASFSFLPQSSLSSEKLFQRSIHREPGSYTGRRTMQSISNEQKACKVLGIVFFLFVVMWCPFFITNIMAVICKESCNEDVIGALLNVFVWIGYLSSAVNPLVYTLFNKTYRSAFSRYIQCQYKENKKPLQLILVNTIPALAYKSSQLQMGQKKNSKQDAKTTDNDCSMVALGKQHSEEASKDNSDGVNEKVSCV
Sequence of KiSS-1 receptor (Homo sapiens) (Q969F8 whole entry, looked up): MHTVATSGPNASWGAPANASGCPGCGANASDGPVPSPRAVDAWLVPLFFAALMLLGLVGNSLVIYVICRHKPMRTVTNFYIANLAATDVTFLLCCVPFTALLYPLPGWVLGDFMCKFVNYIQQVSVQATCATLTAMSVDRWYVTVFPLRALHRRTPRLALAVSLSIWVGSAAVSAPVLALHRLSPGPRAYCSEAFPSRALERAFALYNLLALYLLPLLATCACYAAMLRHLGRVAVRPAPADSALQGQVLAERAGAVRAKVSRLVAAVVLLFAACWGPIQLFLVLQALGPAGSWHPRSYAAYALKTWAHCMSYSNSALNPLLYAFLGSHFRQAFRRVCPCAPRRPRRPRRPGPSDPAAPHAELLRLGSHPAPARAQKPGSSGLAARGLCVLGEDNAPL

As to `CN(C1CCCCC1)S(=O)(=O)c1ccccc1N`, the Potency entry in [1], in assay [2], in assay [3], in assay [4], in [5] and in [6] was “inactive” throughout. Moreover, the Potency result in assay [7], in [8], in assay [9], in assay [10], in assay [12] and in assay [13] was “inactive” each time. Also, the Potency entry in [14], in assay [15], in assay [16], in assay [17], in [18] and in assay [19] was “inactive” throughout. Also, the Potency result in assay [20] is “inactive”. Further, in [11], the Potency is 37.5 µM (active).

On to `O=CC1CC1`, for which the Potency result in assay [1], in [2], in assay [3], in assay [4], in assay [5] and in assay [6] was “inactive” in each case. The Potency result in assay [7], in assay [8], in [9], in assay [10], in assay [11] and in assay [12] was “inactive” in each case. Further, the Potency entry in assay [13], in [14], in [15], in assay [16], in assay [17] and in assay [18] was “inactive” in each case. Besides, the Potency result in assay [19] and in assay [20] was “inactive” each time.

Regarding `O=C(O)C[C@H](NC(=O)OCc1ccccc1)C(=O)O`, the Potency entry in assay [1], in [2], in [3], in [4], in [5] and in assay [6] was “inactive” throughout. The Potency entry in [7], in assay [8], in assay [9], in [10], in assay [11] and in assay [12] was “inactive” in each case. For the same compound, the Potency result in assay [13], in assay [14], in [15], in [16], in assay [17] and in assay [19] was “inactive” each time. In assay [20], the Potency result is “inactive”.

As to `CCOc1ccccc1OCC`, the Potency entry in assay [1], in [2], in assay [3], in assay [4], in [5] and in assay [6] was “inactive” each time. Also, the Potency result in assay [7], in [8], in assay [9], in assay [10], in assay [11] and in assay [12] was “inactive” throughout. Also, the Potency result in [13], in [14], in assay [15], in assay [16], in assay [17] and in [18] was “inactive” each time. In addition, the Potency result in [19] and in assay [20] was “inactive” in each case.

For the compound `CC(C)(C)c1ccc(CCC=O)cc1`, the Potency entry in assay [1], in assay [2], in assay [3], in assay [4], in [5] and in assay [6] was “inactive” throughout. The Potency entry in assay [7], in assay [8], in assay [9], in assay [10], in assay [11] and in assay [12] was “inactive” in each case. Further, the Potency entry in [13], in assay [14], in assay [15], in assay [16], in [17] and in [19] was “inactive” throughout. Besides, the Potency result in assay [20] was “inactive”.

As for `CC(C)CC=O`, the Potency result in [1], in assay [2], in [3], in assay [4], in assay [5] and in [6] was “inactive” in each case. The Potency entry in assay [7], in assay [8], in assay [9], in assay [10], in assay [11] and in assay [12] was “inactive” in each case. For the same compound, the Potency entry in assay [13], in [14], in [15], in assay [16], in assay [17] and in assay [19] was “inactive” in each case. Moreover, the Potency result in [20] is “inactive”.
